Results taken from PubChem BioAssay (NCATS).
Records with an inconclusive call do not appear. Entries that show only a call come without a potency. Active and inactive are the calls of the source. Calls come from the whole dose curve; as a rule, active = well fitted curve in the direction sought with a large enough effect; inconclusive = small, poorly fitted or top-dose-only effect, or another doubt; inactive = no such curve, though single readings can be large; an effect the other way counts as inactive or inconclusive.

Assays:
[1] = Quantitative High-Throughput drug screen in 47 multiple myeloma cell lines against the NCATS MIPE library collection: KMM1_JCRB cell viability assay (AID 1918960); note: nearly all actives have a fitted effect of over 30% in size; note: potency is the fitted concentration of half-maximal effect
In short: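 Myeloma cells, 500 per well, were exposed to MIPE 4.0 drugs by pin transfer for 48 h at 37 °C, 5% CO2. Viability was read as ATP luminescence with CellTiter-Glo, normalised to DMSO-only (100%) and medium-only (0%) wells.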

[2] = Quantitative High-Throughput drug screen in 47 multiple myeloma cell lines against the NCATS MIPE library collection: KHM11_PLB cell viability assay (AID 1918962); note: nearly all actives have a fitted effect of over 35% in size
In short: (§1)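 Primary qHTS used for cherry-picking: cells at 500/well, library compounds for 48 h (37C, 5% CO2), luminescent ATP assay.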

[3] = Quantitative High-Throughput drug screen in 47 multiple myeloma cell lines against the NCATS MIPE library collection: JIM3_ECACC cell viability assay (AID 1918963; note: nearly all actives have a fitted effect of over 35% in size; note: potency is the fitted concentration of half-maximal effect)
In short: as §1

[4] = Quantitative High-Throughput drug screen in 47 multiple myeloma cell lines against the NCATS MIPE library collection: JJN3_DSMZ cell viability assay (AID 1918966; note: nearly all actives have a fitted effect of over 50% in size; note: potency is the fitted concentration of half-maximal effect)
In short: (§2)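 Inhibition of cell viability is measured here. Each line was plated at 500 cells per well, treated with MIPE 4.0 drugs, kept 48 hours at 37C, then assayed for ATP content by CellTiter-Glo luminescence.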

[5] = Quantitative High-Throughput drug screen in 47 multiple myeloma cell lines against the NCATS MIPE library collection: Karpas25_ECACC cell viability assay (AID 1918968; note: nearly all actives have a fitted effect of over 35% in size; note: potency is the fitted concentration of half-maximal effect)
In short: as §2

[6] = Quantitative High-Throughput drug screen in 47 multiple myeloma cell lines against the NCATS MIPE library collection: KMS12BM_JCRB cell viability assay (AID 1918971); note: nearly all actives have a fitted effect of over 35% in size; note: potency is the fitted concentration of half-maximal effect
In short: (§3)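 Steps: seed 500 cells per well; pin-transfer MIPE 4.0 library; incubate 48 h at 37C, 5% CO2, humidified; add CellTiter-Glo, 5 min room temperature; read luminescence.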

[7] = Quantitative High-Throughput drug screen in 47 multiple myeloma cell lines against the NCATS MIPE library collection: KMS21BM_JCRB cell viability assay (AID 1918974); settings: ATP luminescence, 48 h; viability: at 45.8 µM (top of the series)
In short: as §2

[8] = Quantitative High-Throughput drug screen in 47 multiple myeloma cell lines against the NCATS MIPE library collection: MMM1_PLB cell viability assay (AID 1918976); note: nearly all actives have a fitted effect of over 35% in size; note: potency is the fitted concentration of half-maximal effect
In short: (§4)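 Plated at 500 cells per well, myeloma lines received MIPE 4.0 compounds by pin tool. Following 48 h culture at 37 °C, CellTiter-Glo luminescence gave viability relative to DMSO and media-only controls.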

[9] = Quantitative High-Throughput drug screen in 47 multiple myeloma cell lines against the NCATS MIPE library collection: MOLP8_DSMZ cell viability assay (AID 1918977); note: nearly all actives have a fitted effect of over 45% in size; note: potency is the fitted concentration of half-maximal effect
In short: as §4

[10] = Quantitative High-Throughput drug screen in 47 multiple myeloma cell lines against the NCATS MIPE library collection: NCIH929_DSMZ cell viability assay (AID 1918978); note: nearly all actives have a fitted effect of over 35% in size; note: potency is the fitted concentration of half-maximal effect
In short: as §4

[11] = Quantitative High-Throughput drug screen in 47 multiple myeloma cell lines against the NCATS MIPE library collection: OCIMY1_PLB cell viability assay (AID 1918979); note: nearly all actives have a fitted effect of over 35% in size; note: potency is the fitted concentration of half-maximal effect
In short: as §4

[12] = Quantitative High-Throughput drug screen in 47 multiple myeloma cell lines against the NCATS MIPE library collection: MM1S_ATCC cell viability assay (AID 1918980); note: nearly all actives have a fitted effect of over 45% in size; note: potency is the fitted concentration of half-maximal effect
In short: as §4

[13] = Quantitative High-Throughput drug screen in 47 multiple myeloma cell lines against the NCATS MIPE library collection: H1112_PLB cell viability assay (AID 1918967; note: nearly all actives have a fitted effect of over 30% in size; note: potency is the fitted concentration of half-maximal effect)
In short: as §2

[14] = Quantitative High-Throughput drug screen in 47 multiple myeloma cell lines against the NCATS MIPE library collection: KMS26_JCRB cell viability assay (AID 1918975); note: nearly all actives have a fitted effect of over 45% in size; note: potency is the fitted concentration of half-maximal effect
In short: as §3

[15] = Quantitative High-Throughput drug screen in 47 multiple myeloma cell lines against the NCATS MIPE library collection: KMS27_JCRB cell viability assay (AID 1918970); note: nearly all actives have a fitted effect of over 30% in size; note: potency is the fitted concentration of half-maximal effect
In short: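 KMS27_JCRB myeloma cells, 500 per well, exposed 48 h at 37 C, 5% CO2 to MIPE 4.0 compounds. Viability from ATP by CellTiter-Glo luminescence, normalized to DMSO (100%) and medium-only (0%) wells.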

[16] = Quantitative High-Throughput drug screen in 47 multiple myeloma cell lines against the NCATS MIPE library collection: KMS12PE_JCRB cell viability assay (AID 1918972); note: nearly all actives have a fitted effect of over 30% in size; note: potency is the fitted concentration of half-maximal effect
In short: (§5)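 We plated 500 myeloma cells per well, pinned in MIPE 4.0 compounds, and incubated for 48 hours at 37C. ATP was then quantified with CellTiter-Glo, with DMSO and media-only wells defining 100% and 0%.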

[17] = Quantitative High-Throughput drug screen in 47 multiple myeloma cell lines against the NCATS MIPE library collection: JIM1_ECACC cell viability assay (AID 1918964; note: potency is the fitted concentration of half-maximal effect)
In short: as §2

[18] = Quantitative High-Throughput drug screen in 47 multiple myeloma cell lines against the NCATS MIPE library collection: INA6_PLB cell viability assay (AID 1918965; note: nearly all actives have a fitted effect of over 55% in size; note: potency is the fitted concentration of half-maximal effect)
In short: as §5

[19] = Quantitative High-Throughput drug screen in 47 multiple myeloma cell lines against the NCATS MIPE library collection: KMS20_JCRB cell viability assay (AID 1918973); note: nearly all actives have a fitted effect of over 45% in size; note: potency is the fitted concentration of half-maximal effect
In short: as §2

SMILES	Potency [1]	Potency [2]	Potency [3]	Potency [4]	Potency [5]	Potency [6]	viability [7]	Potency [8]	Potency [9]	Potency [10]	Potency [11]	Potency [12]	Potency [13]	Potency [14]	Potency [15]	Potency [16]	Potency [17]	Potency [18]	Potency [19]	Potency [7]
CC(=Cc1csc(C)n1)[C@@H]1C[C@H]2O[C@]2(C)CCC[C@H](C)[C@@H](O)[C@@H](C)C(=O)C(C)(C)[C@@H](O)CC(=O)O1	1 nM (active)	inactive	inactive	inactive	inactive	inactive	80.2% (active)	inactive	inactive	inactive	inactive	inactive								
CCC(=O)OC1CCC2C3CCC4=CC(=O)CC[C@@]4(C)C3CC[C@]12C (stereo partly drawn)	inactive		inactive						inactive		inactive		inactive	inactive						
COc1ccc2c(c1)[C@]13CCCCC1C(C2)N(C)CC3 (stereo partly drawn)	inactive		inactive		inactive	inactive		inactive	inactive	inactive	inactive				inactive	inactive				
CCCC[N+]1(C)[C@H]2CC(OC(=O)[C@H](CO)c3ccccc3)C[C@H]1[C@H]1O[C@H]12 (stereo partly drawn)	inactive		inactive	inactive	inactive					inactive	inactive	inactive	inactive	inactive	inactive	inactive				
COc1cc2cc(c1Cl)N(C)C(=O)C[C@H](OC(=O)C(C)C)[C@]1(C)O[C@H]1[C@H](C)[C@@H]1C[C@@](O)(NC(=O)O1)[C@H](OC)C=CC=C(C)C2	inactive		inactive	inactive	inactive	inactive		inactive	inactive	inactive		inactive		inactive	inactive	inactive	inactive	inactive	inactive	
O=c1cccc2n1CC1CNC[C@H]2C1	11800 nM (active)		inactive	inactive	23500 nM (active)	inactive			inactive		inactive	10500 nM (active)		inactive		9350 nM (active)		14800 nM (active)	11800 nM (active)	
C[C@@]12OC(=O)[C@]1([C@@H](O)[C@@H]1C=CCCC1)NC(=O)[C@H]2CCCl	7.4 nM (active)		23.5 nM (active)	33.2 nM (active)	1 nM (active)	23.5 nM (active)		132 nM (active)	5.3 nM (active)	1 nM (active)		5.3 nM (active)		10.5 nM (active)	18.7 nM (active)	18.7 nM (active)	20.9 nM (active)	1 nM (active)	29.6 nM (active)	
C[C@]12CC[C@@H]3[C@@H](CCC4=CC(=O)CC[C@@H]43)[C@@H]1CC[C@@H]2OC(=O)CCc1ccccc1	inactive		inactive		inactive						inactive	inactive	inactive							
COC(=O)[C@@H](N)CCCN=C(N)N[N+](=O)[O-]	inactive		inactive						inactive	inactive		inactive			inactive	inactive				
CCCN1CCO[C@@H]2c3cc(O)ccc3OC[C@@H]21	inactive		inactive		inactive	14800 nM (active)		16600 nM (active)		inactive	inactive	14800 nM (active)	inactive		inactive	inactive				
COc1cc([C@@H]2c3cc4c(cc3[C@@H](O)C3COC(=O)C32)OCO4)cc(OC)c1O (stereo partly drawn)	18.7 nM (active)		33.2 nM (active)	118 nM (active)	59 nM (active)	41.8 nM (active)		93.5 nM (active)	418 nM (active)	132 nM (active)	41.8 nM (active)	187 nM (active)	52.6 nM (active)	105 nM (active)	14.8 nM (active)	37.2 nM (active)			66.2 nM (active)	
CC(C)(C)c1cc(C=C(C#N)C#N)cc(Br)c1O	18700 nM (active)		16600 nM (active)	23500 nM (active)	3720 nM (active)	16600 nM (active)				16600 nM (active)									13200 nM (active)	
Cc1c(C(=O)c2cccc3ccccc23)c2cccc3c2n1[C@H](CN1CCOCC1)CO3	5260 nM (active)		23500 nM (active)	16600 nM (active)	14800 nM (active)	18700 nM (active)		23500 nM (active)		23500 nM (active)			23500 nM (active)	23500 nM (active)		7430 nM (active)			18700 nM (active)	
C[C@@H]1CC[C@H]2[C@@H](C)C(=O)O[C@@H]3O[C@@]4(C)CC[C@H]1[C@]32OO4	inactive		1480 nM (active)	13.2 nM (active)	469 nM (active)				187 nM (active)	13200 nM (active)	inactive	296 nM (active)		11800 nM (active)	inactive	inactive				inactive
N=c1c2c(-c3ccccc3)c(-c3ccccc3)n(Cc3ccccc3)c2ncn1C1CCC(O)CC1 (stereo not drawn)	662 nM (active)		743 nM (active)	18700 nM (active)	4180 nM (active)	6620 nM (active)		18700 nM (active)		1320 nM (active)		5260 nM (active)	6620 nM (active)	26400 nM (active)	3720 nM (active)	2640 nM (active)			2640 nM (active)	
